SMILES strings stand for the structures. The campaign covered roughly 1,400 compounds. About 350 (25%) were called active. Roughly 2% stayed inconclusive and do not appear here. These entries were drawn from the full list. Potency and affinity values are given separately. Unmarked numbers belong to inactive results. No rule for the calls is given here.

The nature of this experiment: inhibitors of Clostridioides difficile proliferation – 4-point retest, confirmation (AID 1224921).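 Also: plate controls were DMSO wells for no effect and levofloxacin 16 µg/mL wells for full effect.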 The following applies: Clostridioides difficile clinical isolate growth, OD600, 24 h, active compounds read low; at 30 µM unless noted.
Turning to `CCCC(=O)Nc1ccc2c(c1)C(=O)N(C)C[C@@H](OC)[C@H](C)CN(CC1CCOCC1)[C@H](C)CO2`, the max activity was -10.1%.

In the case of `CCC(=O)N[C@@H]1C=C[C@H](CC(=O)OC)O[C@H]1CO`, the max activity is -12.4%.

Regarding `CN1CCN(C(=O)C[C@H]2C[C@H]3c4cc(NC(=O)Cc5ccncc5)ccc4O[C@H]3[C@H](CO)O2)CC1`, the max activity was 13.8%.

In the case of `C[C@H](CO)N1C[C@H](C)[C@H](CN(C)Cc2ccc(C(F)(F)F)cc2)OCCCC[C@H](C)Oc2ccc(NC(=O)CCCN(C)C)cc2C1=O`, the max activity is 31.1%.

Take `C[C@@H]1CN([C@@H](C)CO)C(=O)c2cc(/C=C/c3ccccc3)cnc2O[C@H]1CN(C)C(=O)NC1CCCCC1`: the max activity was -30.5% [at 8 µM].

Turning to `CCCN1C[C@@H](C)[C@H](OC)CN(C)C(=O)c2cc(NC(=O)COC)ccc2OC[C@@H]1C`, the max activity is 15%.

In the case of `COc1cccc(S(=O)(=O)Nc2ccc3c(c2)[C@@H]2C[C@H](CC(=O)NC4CCCCC4)O[C@H](CO)[C@@H]2O3)c1`, the max activity is 27.9%.

On to `COc1ccccc1CNC(=O)C[C@@H]1C[C@@H]2c3cc(NC(=O)Nc4ccc(C(F)(F)F)cc4)ccc3O[C@@H]2[C@H](CO)O1`, for which the max activity is 28.8%.

Turning to `COc1ccccc1CNC(=O)C[C@H]1C[C@@H]2c3cc(NC(=O)Nc4ccc(C(F)(F)F)cc4)ccc3O[C@@H]2[C@H](CO)O1`, the max activity was 28%.

`COc1ccccc1CNC(=O)C[C@H]1C[C@H]2c3cc(NC(=O)Nc4ccc(C(F)(F)F)cc4)ccc3O[C@H]2[C@@H](CO)O1`: the max activity is 26.5%.

For `CCCN1C[C@H](C)[C@H](OC)CN(C)C(=O)c2cc(NC(=O)c3cccc(F)c3)ccc2OC[C@H]1C`, the max activity was 8.18% [at 8 µM].

For the compound `C[C@@H]1CN([C@H](C)CO)C(=O)c2ccccc2-c2ccccc2CO[C@H]1CN(C)C(=O)[C@H](C)c1ccccc1`, the max activity is 15.9%.

`CC(C)CC#Cc1ccc2c(c1)O[C@@H](CN(C)CC1CCOCC1)[C@H](C)CN([C@H](C)CO)S2(=O)=O`: the max activity was 29%.

`C[C@@H]1CN([C@H](C)CO)C(=O)Cc2cc(NC(=O)C3CC3)ccc2O[C@@H]1CN(C)Cc1ccc(Oc2ccccc2)cc1`: the max activity is 25.1%.

For the compound `COc1ccccc1C#Cc1ccc2c(c1)O[C@H](CN(C)Cc1cccnc1)[C@@H](C)CN([C@@H](C)CO)S2(=O)=O`, the max activity was 53.8%.

Regarding `CCS(=O)(=O)Nc1ccc2c(c1)C(=O)N(C)C[C@H](OC)[C@@H](C)CN(CC1CCCC1)[C@@H](C)CO2`, the max activity was -15.1% [at 8 µM].

For the compound `C[C@@H]1CN([C@@H](C)CO)S(=O)(=O)c2ccc(C#CC3CCCCC3)cc2O[C@@H]1CN(C)Cc1cccnc1`, the max activity was 69.7%.

On to `C[C@@H]1CN([C@H](C)CO)S(=O)(=O)c2ccc(-c3ccccc3)cc2O[C@H]1CN(C)Cc1ccncc1`, for which the max activity is 33.9%.

As for `COc1ccccc1C#Cc1ccc2c(c1)O[C@@H](CN(C)Cc1cccnc1)[C@H](C)CN([C@@H](C)CO)S2(=O)=O`, the max activity was 26.4%.

For `CC(C)C#Cc1ccc([C@@H]2[C@@H](C#N)N(C(=O)C3CCC3)[C@H]2CO)cc1`, the max activity is 32.2% [at 8 µM].

As for `C[C@@H]1CN([C@@H](C)CO)S(=O)(=O)c2ccc(C3=CCCCC3)cc2O[C@H]1CN(C)Cc1ccncc1`, the max activity was 29.4%.

As for `CCCC#Cc1ccc2c(c1)O[C@H](CN(C)Cc1ccncc1)[C@@H](C)CN([C@H](C)CO)S2(=O)=O`, the max activity is 11.6%.

`COCC(=O)Nc1ccc2c(c1)OC[C@H](C)N(Cc1cncnc1)C[C@@H](C)[C@@H](OC)CN(C)C2=O`: the max activity is -11.6%.

With `O=C(Nc1cc(F)ccc1F)N[C@H]1CC[C@@H](CC(=O)N2CCc3ccccc3C2)O[C@H]1CO`, the max activity is -5.46% [at 0.5 µM].

Take `O=C(C[C@H]1C=C[C@@H](NC(=O)c2ccccn2)[C@H](CO)O1)NCc1cc(F)cc(F)c1`: the max activity is 7.65%.

Regarding `CO[C@H]1CN(C)C(=O)c2cc(NC(=O)c3ccccc3)ccc2OC[C@H](C)N(CC2CC2)C[C@H]1C`, the max activity is -5.21% [at 8 µM].

Consider `O=C(Nc1cc(F)ccc1F)N[C@@H]1CC[C@H](CC(=O)N2CCc3ccccc3C2)O[C@@H]1CO`, for which the max activity is 29.6%.

For the compound `CCCC#Cc1ccc2c(c1)O[C@H](CN(C)Cc1cccnc1)[C@@H](C)CN([C@H](C)CO)S2(=O)=O`, the max activity is 41%.

As for `CO[C@H]1CN(C)C(=O)c2cc(NC(C)=O)ccc2OC[C@H](C)N(Cc2nccs2)C[C@H]1C`, the max activity was 16%.

With `O=C1O[C@@H](c2ccccc2)[C@@H](c2ccccc2)N2[C@@H](c3ccc(O)cc3)[C@]3(C(=O)Nc4ccc(C#CC5=CCCCC5)cc43)[C@@H](C(=O)O)[C@H]12`, the max activity was 28.7% [at 8 µM].

For the compound `CCCNC(=O)N[C@@H]1C=C[C@@H](CC(=O)N2CCN(C)CC2)O[C@H]1CO`, the max activity is -11.4%.

In the case of `Cc1noc(C)c1NC(=O)N[C@H]1CC[C@H](CC(=O)Nc2ccc(-c3ccccc3)cc2)O[C@H]1CO`, the max activity was 16%.

Take `CCCC(=O)Nc1ccc2c(c1)C(=O)N(C)[C@H]1CC[C@@H](CC(=O)OC)O[C@@H]1CO2`: the max activity was -11% [at 0.5 µM].

On to `Cc1ccc(-c2ccc3c(c2)O[C@@H](CN(C)Cc2cccnc2)[C@H](C)CN([C@H](C)CO)S3(=O)=O)cc1`, for which the max activity was 16.8%.

On to `NC(=O)[C@H]1[C@@H]2C(=O)O[C@@H](c3ccccc3)[C@@H](c3ccccc3)N2[C@@H](c2ccc(O)cc2)[C@]12C(=O)Nc1ccc(C#CC3(O)CCCCCC3)cc12`, for which the max activity was 32.1%.

Turning to `C[C@H]1CN([C@@H](C)CO)S(=O)(=O)c2ccc(C#CC3(O)CCCC3)cc2O[C@H]1CN(C)C(=O)Nc1ccc(F)cc1`, the max activity is 15.4% [at 8 µM].

For `C[C@H](CO)N1C[C@H](C)[C@@H](CN(C)Cc2ccc(Cl)c(Cl)c2)Oc2ccc(NS(=O)(=O)c3ccccc3)cc2CC1=O`, the max activity is 28.2%.

As to `CO[C@@H]1CN(C)C(=O)c2cc(NC(=O)c3ccc(Oc4ccccc4)cc3)ccc2OC[C@H](C)NC[C@H]1C`, the max activity is -11.3% [at 0.5 µM].

The record behind these values is PubChem BioAssay AID1224921 (Broad Institute, 2016).
